The text below walks through data of PubChem BioAssay (NCI).

Among the test systems are SR leukemia; RPMI-8226 leukemia; OVCAR-8 ovarian; OVCAR-5 ovarian; OVCAR-4 ovarian; SK-OV-3 ovarian; IGROV1 ovarian; OVCAR-3 ovarian; HS 578T breast; NCI/ADR-RES ovarian; T-47D breast; BT-549 breast; MDA-MB-435 melanoma; SW-620 colon; MCF7 breast; HCC-2998 colon; KM12 colon; HCT-116 colon.
Holding throughout (test): NCI-60 one-dose screen, 48 h (100 = growth as untreated, 0 = no growth, -100 = all killed)
Holding throughout (conditions): 10 µM unless noted

Compounds without any hit were thinned out: in the full panel of roughly 83,000, 20% have a hit.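 Compound tested at a single concentration for 48 hours in 96-well plates; a percent growth value below 10 was scored as active.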 Values without a mark were called inactive. Active and inactive are the calls of the source.

As to `C=C1C(=O)O[C@H]2[C@H]1CC/C(Cn1cc(CNC(=O)/C=C/c3c[nH]c4ccccc34)nn1)=C\CC[C@@]1(C)O[C@@H]21`, the growth was 56.6% in the test with SR leukemia; 13% in the test on RPMI-8226 leukemia; 98.9% in the test with OVCAR-8 ovarian; 114% in the test with OVCAR-5 ovarian; 100% in the test on OVCAR-4 ovarian; 103% with SK-OV-3 ovarian. Also, the growth with IGROV1 ovarian was 86.2%; in the test on OVCAR-3 ovarian, 30.5%; in the test on HS 578T breast it was 95.4%; in the test with NCI/ADR-RES ovarian, 108%; in the test on T-47D breast it was 107%; in the test on BT-549 breast, 112%. Further, the growth in the test on MDA-MB-435 melanoma is 83.9%; in the test with SW-620 colon it was 49.9%; in the test with MCF7 breast, 42%; in the test on HCC-2998 colon, 118%; in the test with KM12 colon, 98%.
As for `Cc1ccc2[nH]c(=O)c3c(c2c1)Oc1ncn2nc(-c4ccco4)nc2c1C3c1ccc(Cl)cc1` (configuration not stated), the growth in the test with SR leukemia is 106%; in the test with RPMI-8226 leukemia, 101%; with OVCAR-8 ovarian, 93.4%; in the test on OVCAR-5 ovarian, 98.2%; in the test with OVCAR-4 ovarian, 87.9%; in the test on SK-OV-3 ovarian it was -90.5% (active). Further, the growth in the test on IGROV1 ovarian was 98%; in the test on OVCAR-3 ovarian, 111%; in the test on HS 578T breast, 93%; in the test with NCI/ADR-RES ovarian, 94.9%; with T-47D breast, 89.4%; with BT-549 breast, 91.4%. Also, the growth in the test with MDA-MB-435 melanoma was 98.5%; in the test with SW-620 colon it was 99%; with MCF7 breast it was 86.7%; in the test with HCC-2998 colon, 98.1%; in the test with KM12 colon, 99.4%.
In the case of `CCN(CC)CCCNc1nccc2ccc(Cl)cc12`, the growth with SR leukemia is 94.3%; in the test with RPMI-8226 leukemia, 101%; in the test on OVCAR-8 ovarian it was 94.8%; with OVCAR-5 ovarian, 92%; in the test with OVCAR-4 ovarian, 108%; with SK-OV-3 ovarian, 100%. For the same compound, the growth with IGROV1 ovarian is 118%; in the test on OVCAR-3 ovarian it was 105%; with HS 578T breast, 109%; in the test on NCI/ADR-RES ovarian it was 105%; in the test with T-47D breast, 106%; in the test with BT-549 breast it was 92.8%. In addition, the growth is 103% in the test with MDA-MB-435 melanoma; 104% in the test with SW-620 colon; 84.9% in the test with HCT-116 colon; 106% with HCC-2998 colon; 111% in the test with KM12 colon.
Turning to `N#Cc1c(-c2ccccc2)cc(-c2ccccc2)n(CC(=O)NO)c1=O`, the growth in the test with SR leukemia is 2.74% (active); with RPMI-8226 leukemia, 23.2%; with OVCAR-8 ovarian, 67.7%; with OVCAR-5 ovarian, 69.3%; with OVCAR-4 ovarian, 50.6%; with SK-OV-3 ovarian, 107%. Moreover, the growth in the test on IGROV1 ovarian was -61.4% (active); in the test with OVCAR-3 ovarian, 30%; in the test with HS 578T breast, 39.4%; in the test with NCI/ADR-RES ovarian, 11.5%; in the test with T-47D breast, 14.9%; in the test on BT-549 breast, 1.67% (active). Further, the growth in the test with MDA-MB-435 melanoma is 49.8%; with SW-620 colon, 59.8%; with MCF7 breast, 21.9%; in the test with HCC-2998 colon, 86.5%; with KM12 colon it was 41.2%.
For `COC(=O)c1cccc2c1N(C)c1c(cccc1C(=O)OC)CC2`, the growth with SR leukemia is 114%; in the test on RPMI-8226 leukemia, 90.5%; in the test with OVCAR-8 ovarian, 113%; in the test with OVCAR-5 ovarian, 98.7%; in the test on OVCAR-4 ovarian, 112%; in the test with SK-OV-3 ovarian it was 110%. The growth is 108% in the test with IGROV1 ovarian; 102% in the test on OVCAR-3 ovarian; 89.7% in the test with HS 578T breast; 95.6% with NCI/ADR-RES ovarian; 95.6% in the test with T-47D breast; 112% in the test on BT-549 breast. Moreover, the growth is 101% in the test on MDA-MB-435 melanoma; 105% in the test on SW-620 colon; 108% with MCF7 breast; 97.4% in the test with HCC-2998 colon; 101% with KM12 colon.
With `Cc1cc(N/N=C/c2nc(-c3ccccc3)oc2C)c2cc(Cl)ccc2n1`, the growth in the test on SR leukemia was -13.7% (active); in the test with RPMI-8226 leukemia, -39.4% (active); with OVCAR-8 ovarian, -41.7% (active); in the test on OVCAR-5 ovarian, -88.5% (active); in the test on OVCAR-4 ovarian, -89.6% (active); with SK-OV-3 ovarian it was 76.4%. Besides, the growth is -83.7% (active) in the test on IGROV1 ovarian; -92.5% (active) in the test with OVCAR-3 ovarian; -48.9% (active) in the test with HS 578T breast; -62.5% (active) with NCI/ADR-RES ovarian; -1.37% (active) in the test with T-47D breast; 87% with BT-549 breast. In addition, the growth in the test on MDA-MB-435 melanoma is -95.6% (active); in the test with SW-620 colon, -73.3% (active); in the test with MCF7 breast, -71.9% (active); with HCC-2998 colon it was -77.4% (active); in the test with KM12 colon, -83.3% (active).
Take `COc1ccc(N=Cc2c(O)ccc3c2oc2cc(Cl)c(O)c(Cl)c23)cc1`: the growth in the test with SR leukemia was 83%; in the test with RPMI-8226 leukemia, 78.3%; in the test on OVCAR-8 ovarian it was 93.8%; in the test with OVCAR-5 ovarian, 102%; in the test with OVCAR-4 ovarian, 98.3%; in the test on SK-OV-3 ovarian it was 104%. The growth with IGROV1 ovarian is 62.2%; in the test with OVCAR-3 ovarian, 117%; in the test on HS 578T breast, 93.5%; in the test on NCI/ADR-RES ovarian, 84.5%; with T-47D breast it was 87.9%; in the test on BT-549 breast, 53.3%. In addition, the growth in the test with MDA-MB-435 melanoma was 94%; with SW-620 colon, 99.2%; in the test with MCF7 breast, 69.6%; in the test on HCC-2998 colon it was 88.7%; in the test on KM12 colon, 104%.
Turning to `Cn1c2ccc(Br)cc2c2c3c(c4c5ccccc5[nH]c4c21)C(=O)N(O)C3=O`, the growth with SR leukemia is 0.179% (active); in the test on RPMI-8226 leukemia it was -29.5% (active); in the test on OVCAR-8 ovarian, -27.2% (active); in the test on OVCAR-5 ovarian it was -6.8% (active); with OVCAR-4 ovarian, 3.5% (active); with SK-OV-3 ovarian, -84.2% (active). For the same compound, the growth in the test with IGROV1 ovarian is -79.4% (active); in the test with OVCAR-3 ovarian, -86.2% (active); with HS 578T breast, 1.47% (active); in the test with NCI/ADR-RES ovarian, 26.3%; with T-47D breast, -24.1% (active); in the test on BT-549 breast, -85.2% (active). The growth with MDA-MB-435 melanoma is -59.3% (active); in the test on SW-620 colon, -12.2% (active); with HCT-116 colon it was -34.7% (active); in the test with HCC-2998 colon, -87.4% (active); with KM12 colon it was -65.8% (active).
As for `COc1cccc(-c2nc3sccn3c2-c2ccnc(NCCCNS(=O)(=O)c3ccc(F)cc3)c2)c1`, the growth with SR leukemia is 45.2%; with RPMI-8226 leukemia it was -25.1% (active); in the test with OVCAR-8 ovarian, 16%; in the test on OVCAR-5 ovarian it was 83.6%; with OVCAR-4 ovarian, 30.2%; in the test with SK-OV-3 ovarian, 74.8%. The growth was 29.7% in the test on IGROV1 ovarian; 35.8% in the test on OVCAR-3 ovarian; 63.7% with HS 578T breast; 10.2% in the test with NCI/ADR-RES ovarian; -3.13% (active) in the test on T-47D breast; 13% in the test with BT-549 breast. The growth was 19.1% with MDA-MB-435 melanoma, 41.7% in the test on SW-620 colon, 31.8% with MCF7 breast and 21% with KM12 colon.
